# Data as given in PubChem BioAssay (Tox21).
# Results filed as inconclusive are left out. Where a call stands in place of a potency, no number is given. Activity calls are given as the source filed them. Calls come from the whole dose curve; as a rule, active = well fitted activation curve with a large enough effect in the repeat runs; inconclusive = weak or mixed curves; inactive = flat fitted curve, though single readings scatter.
# Experiment: A CellTox Green Cytotoxicity Assay to monitor cytotoxicity in HepG2 cells - 40 hour (AID 1224879); note: nearly all actives have a fitted effect of over 40% in size
# Conditions: CellTox Green fluorescence; series mostly up to 76.8 µM
# From the text: National Center for Advancing Translational Sciences [NCATS]
# NIH Chemical Genomics Center [NCGC]
# U.S. Environmental Protection Agency [EPA]
# National Institutes of Environmental Health Sciences [NIEHS]
# National Toxicology Program [NTP]
# Cell-based models are critical for drug discovery. Determining the natural cytotoxic effects resulting from test compounds is an essential research activity. A CellTox Green Cytotoxicity Assay to monitor cytotoxicity in real time of continues cell culture during 40 hours of the compound treatment was used to screen Tox21 10K library compounds in HepG2 cells. CellTox Green Cytotoxicity Assay is a nonlytic, homogeneous, biofluorescent method to measure cytotoxicity in cell culture after experimental manipulation. The assay system uses a proprietary asymmetric cyanine dye that is excluded from viable cells but preferentially stains the dead cell's DNA. […] Viable cells produce no appreciable increases in fluorescence. Therefore, the fluorescence signal produced by the binding interaction with dead cell DNA is proportional to cytotoxicity.
# The mixture of HepG2 cell suspension and reagents were dispensed at 600cells/6 ul/well in 1536-well tissue culture treated black solid bottom plates using a Multidrop dispenser. After the assay plates were incubated at a 37 C/5% CO2 incubator for 5 hours, 23 nL of compounds dissolved in DMSO, positive and negative controls was transferred to the assay plate by a pintool work station. The plates were incubated at 37 C for 40 hours. The fluorescence intensity were measured at 0h, 8h, 16h, 24h, 32h and 40h time points using ViewLux plate reader during compound treatment.
# Potency is the fitted concentration of half-maximal effect.
row,SMILES,Potency
1,CCN(CC)CCc1nc(-c2ccccc2)no1,inactive
2,Nc1ccc(C(=O)Nc2ccccc2N)cc1,5.35 µM (active)
3,CC(C)c1ccc2c(C(C)C)cc(C(C)C)c(S(=O)(=O)O)c2c1,inactive
4,CCOC(=O)C1=C(C)NC(C)=C(C(=O)OC)C1c1cccc([N+](=O)[O-])c1 (stereo not given),inactive
5,CCCC(C)C,inactive
6,CC(=O)/C=C/C1C(C)=CCCC1(C)C (stereo not given),inactive
7,Nc1nc(CC(=O)O)cs1,inactive
8,COCCCCCCCCOCCC[Si](C)(O[Si](C)(C)C)O[Si](C)(C)C,21.9 µM (active)
9,O=C(/C=C/c1ccc(O)c(O)c1)O[C@@H]1C[C@](O)(C(=O)O)C[C@@H](O)[C@H]1O,inactive
10,CC(CN)CCCN (stereo not given),inactive
11,C1=Cc2ccccc2C1,inactive
12,CCCCC(CC)(CO)CO,inactive
13,CCC(C)N(C)C(=O)c1cc2ccccc2c(-c2ccccc2Cl)n1 (stereo not given),28.2 µM (active)
14,OCC1CC2CC1C1CCC(CO)C21 (stereo not given),inactive
15,O=C=NC1CCC(CC2CCC(N=C=O)CC2)CC1 (stereo not given),inactive
16,COC(Cc1ccccc1)OC,inactive
17,CCCCCc1ccc(N)cc1,49 µM (active)
18,CN1CCC[C@@H]1c1cccnc1,inactive
19,Cl/C(=C\n1cncn1)c1ccc(Cl)cc1Cl,inactive
20,C=Cc1c(C)c2cc3[nH]c(cc4nc(cc5nc(cc1[nH]2)C(C)=C5CCC(=O)O)C(CCC(=O)O)=C4C)c(C)c3C=C,inactive

row,SMILES,Potency
1,CCCCC(CC)COCCCN (stereo not given),inactive
2,NCCCN(CCO)CCO,inactive
3,OC(CCN1CCCCC1)(c1ccccc1)C1CCCCC1 (stereo not given),inactive
4,CC(C)(C)c1ccc(S)cc1,inactive
5,C=CC[N+]1([C@H]2C[C@H]3[C@@H]4CC[C@H]5C[C@H](OC(C)=O)[C@@H](N6CCCCC6)C[C@]5(C)[C@H]4CC[C@]3(C)[C@H]2OC(=O)CC)CCCCC1,inactive
6,O=S(=O)(O)c1ccc(O)c2ncccc12,inactive
7,CCN(CC)CCNC(C(=O)OCCC(C)C)c1ccccc1 (stereo not given),inactive
8,CCC(=O)OC(C)(C)C1CC=C(C)CC1 (stereo not given),inactive
9,COCCOCCOCCOCCOC,inactive
10,CCOC(=S)SSC(=S)OCC,inactive
11,Cc1c(Cn2ccnc2)c2ccccc2n1CCC(=O)O,inactive
12,CC1=CCC(C(C)C)C=C1 (stereo not given),inactive
13,CCCCOC(=O)/C=C\C(=O)OCCCC,inactive
14,CC(C)=CCCC(C)CC=O (stereo not given),inactive
15,O=C(NS(=O)(=O)/C=C/c1cccs1)c1ccc(F)cc1Br,inactive
16,CCCCOCCOCCOCCOCCO,inactive
17,CC(C)(C)c1cc(CO)cc(C(C)(C)C)c1O,inactive
18,N#Cc1cc2ccccc2c2ccccc12,inactive
19,CCOC(=O)C1=NN(c2ccccc2)C(=O)C1,inactive
20,NC1CCN(c2nc3c(cc2F)c(=O)c(C(=O)O)cn3-c2ccc(F)cc2F)C1 (stereo not given),inactive
